Source: PubChem (several laboratories)
HSF1 inhib – HSF1 inhibitors in luciferase reporter cells, primary screen, cell-based, NIH3T3, luminescence; activity change, negative = inhibition, % at 7.5 µM (by protocol); NIH3T3-HGL HSE-luciferase, MG132-induced, luminescence 8 h; hits give low values; 300,000 tested, 0.77% active;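 active = more than half of replicate wells show activity change below -50%, luminescence cut by over half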;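 note: luciferase reports HSF-1 transcriptional activity via heat shock element; 0% = median of DMSO wells and -100% = zero luminescence signal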
HSP90 refold inh – HSP90 inhibitors, primary screen, cell lysate, luminescence; Heat shock protein HSP 90 (rabbit reticulocyte lysate; luciferase refolding); Rabbit reticulocyte lysate, luciferase refolding luminescence, 3 h; inhibition, % at 5.6 µM; 290,000 tested, 0.91% active;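 active = inhibition above the screen-wide mean plus 3 SD, computed separately per campaign, cut at about 16% in these data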;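 note: 0% = DMSO wells and 100% = 60 µM geldanamycin wells; inhibitors lower the luminescence because luciferase stays unfolded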
HSF1 activator – HSF-1 activators, primary screen, NIH3T3-HGL cells, MG132 stress, luminescence, single point | AID 504408, 2011 | NIH3T3-HGL HSF-1 luciferase reporter, 8 h; 100% = twice DMSO control signal | activation, % at 9 µM | 300,000 tested, 1.7% active;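 active = mean replicate activation of at least 50% with a set share of replicates each reaching 50%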;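 note: 0% = median of the neutral control wells and 100% = twice that signal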
ARNT TACC3 PPI – disruptors of ARNT/TACC3 protein interaction, primary screen, biochemical, AlphaScreen, single concentration. AID 623870, 2012. Transforming acidic coiled-coil-containing protein 3 (Homo sapiens), Q9Y6A5. AlphaScreen His-ARNT PAS-B/GST-TACC3 binding, luminescence; TACC3 fragment carries E629A point mutation. 390,000 tested, 0.66% active. inhibition, % at 9.99 µM;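 active = mean inhibition of replicates at least 50% and at least half of replicates each reaching 50%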;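 note: 0% = complete ARNT plus TACC3 wells and 100% = ARNT alone without TACC3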
HIF activator – HIF pathway transcriptional activators, primary screen, cell-based, U2OS HRE-luciferase, luminescence; U2OS HRE-luciferase reporter; normalized: DMSO 0%, desferrioxamine 100%; activation, % at 7.5 µM (by protocol); 300,000 tested, 0.32% active; AID 1910, 2009;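 active = mean activation of at least 10% of the iron chelator positive control signal, with at least half of replicates also reaching 10%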
* = called active by the depositor; . = not tested or not shown. Hits are enriched below; roughly 3.1% of the tested compounds scored in any of these assays.

SMILES	HSF1 inhib	HSP90 refold inh	HSF1 activator	ARNT TACC3 PPI	HIF activator
COc1cccc(-c2nnc(-c3ccc(C(F)(F)F)cc3)o2)c1	17.4	-1.7	26.0	.	4.3
CN(C)c1nc(NCc2ccccc2)nc(SCC(=O)Nc2ccccc2)n1	2.5	0.1	13.0	-1.3	0.2
COc1ccc(C(=O)CC(=O)C(=O)Nc2cc(OC)c(OC)c(OC)c2)cc1	42.7	0.3	77.2*	17.5	0.7
Cc1ccc(C(=O)/C=C/c2ccccc2[N+](=O)[O-])cc1	90.9	-1.7	135.2*	-7.9	7.7
C[C@@H]1CN([C@@H](C)CO)C(=O)c2cccc(NC(=O)C3CCCCC3)c2O[C@H]1CN(C)Cc1ccncc1	.	.	.	-5.5	.
O=C(C[C@@H]1C=C[C@H](NC(=O)c2ccncc2)[C@H](CO)O1)Nc1ccc(-c2ccccc2)cc1	.	.	.	1.0	.
O=C1C(Nc2ccccc2)=C(N2CCCCC2)C(=O)c2ccccc21	-0.5	1.8	-4.0	33.3	0.4
O=C(CCl)N=c1sccn1Cc1ccccc1Cl	.	0.6	.	-2.8	.
COC(=O)c1ccc(COc2ccc3c(C)c(C)c(=O)oc3c2C)o1	.	3.1	.	-6.2	.
CCN1CCN(C(=O)c2ccc(COc3cccc(Cl)c3)o2)CC1	11.2	-2.8	13.3	1.4	0.2
CC(=C/c1ccccc1)/C=N/Nc1nc(N2CCCCC2)nc(N2CCCCC2)n1	-3.0	-2.7	-7.5	3.1	0.1
CCn1cc(CN2CCCC(C(=O)Nc3cccc(-c4cc5ccccc5[nH]4)c3)C2)c(C)n1 (stereo not given)	-0.9	-0.7	12.2	.	-0.4
CC(=O)N1c2ccc(S(=O)(=O)NCCC(=O)N(C)Cc3ccccc3)cc2CC1C (stereo not given)	-6.5	5.5	5.4	-1.0	.
Nc1nc(NC(=O)/C=C\C(=O)O)nn1-c1ccccc1	-5.0	-1.5	-9.0	74.1*	0.1
CCN(CC)c1ccc(C=Nc2cccc(S(=O)(=O)N3CCOCC3)c2)c(O)c1	.	.	.	7.4	.
CC1CCN(c2nc3ccc(C(=O)N4CCN(Cc5ccc6c(c5)OCO6)CC4)cc3s2)CC1	-44.9	57.6*	-56.1	-10.0	3.2
COc1ccc2ccccc2c1C1CC(=O)N2CN(Cc3ccco3)CSC2=C1C#N (stereo not given)	13.1	3.2	1.1	3.9	-0.4
COc1ccc(C(=O)CSc2nncn2C)cc1	7.3	1.2	1.3	6.6	21.6*
CCOc1ccc2sc(NS(=O)(=O)c3ccc(OC)c(OC)c3)nc2c1	32.1	-1.4	64.4*	1.7	0.3
C/C(=C\C(=O)OCC(=O)NCc1ccccc1)C(=O)OCC(=O)NCc1ccccc1	4.0	-0.4	19.2	9.6	440.9*
O=C(Oc1c(CN2CCOCC2)cc(Cl)c2cccnc12)c1ccc(F)cc1	-4.8	0.3	-15.1	64.8*	2.9
CCCOc1cccc(C2C(C(=O)c3ccco3)=C(O)C(=O)N2CCCn2ccnc2)c1 (stereo not given)	-12.0	1.1	21.3	8.9	39.0*
O=S(=O)(Nc1ccncc1)c1ccc(Cl)cc1	-71.4*	-1.6	-77.4	-1.9	0.2
NC(=O)c1cc(NC(=O)c2ccc(NS(=O)(=O)c3cccs3)cc2)cc(C(N)=O)c1	-5.7	0.8	-15.7	35.3*	-0.2
C[C@H]1CN([C@@H](C)CO)S(=O)(=O)c2ccc(/C=C/c3ccccc3)cc2O[C@@H]1CN(C)Cc1cncnc1	.	.	.	41.8	.
SMILES	HSF1 inhib	HSP90 refold inh	HSF1 activator	ARNT TACC3 PPI	HIF activator
Cc1cccc(-c2cc3nc4c(c(N5CCC6(CC5)OCCO6)n3n2)CCCC4)c1	.	0.7	.	-14.7	.
COc1ccc(C/C(N)=N/O)cc1	-6.2	-4.9	13.8	-1.7	-0.1
CCCn1c(/C=N/Nc2nc3ccccc3[nH]2)nc2ccccc21	.	-4.6	.	4.0	.
COc1ccc(-c2ccc([C@H]3[C@@H](CO)N(C(=O)C4CCC4)[C@H]3C#N)cc2)cc1	.	.	.	2.2	.
O=C(Nc1ccc2c(c1)CCC2)c1cc2ccccc2o1	26.4	3.6	62.8*	.	1.0
CCC(=O)Nc1ccc2c(c1)ncn2-c1ccc(C)cc1	25.8	-3.9	52.6*	15.6	1.4
Oc1ccccc1-c1nnc(-c2ccc(C(F)(F)F)cc2)o1	-63.2*	-2.4	-71.3	-6.1	-18.2
COc1ccc(S(=O)(=O)N(C)CC(=O)N2CCC(C(N)=O)CC2)cc1Cl	25.2	3.0	66.0*	.	0.0
CC(=O)Nc1ccc(SCC(=O)c2cc(C)n(-c3ccccc3)c2C)cc1	-67.5*	0.7	-74.5	-8.3	-2.9
O=[N+]([O-])c1cc(CN2CCCC2)c2cccnc2c1O	.	-1.0	.	77.2*	.
COc1cc([N+](=O)[O-])cc(/C=N/NC(=O)c2ccc(NC(=O)c3ccc(C)cc3)cc2)c1O	-58.3*	0.4	-65.3	-3.8	0.9
Cc1ccc(-c2nc(NCCN(C)C)c3ccccc3n2)cc1	-5.3	0.3	26.1	6.8	2.4
COc1ccc(C2C3=C(Nc4ncnn42)c2ccccc2CCC3)cc1 (stereo not given)	-2.9	-1.4	-9.4	31.3	-0.5
Cc1cc2c(N=O)c(NO)ccc2[nH]1	-9.9	4.2	-10.4	80.3*	6.0
C[C@H](CO)N1C[C@H](C)[C@@H](CN(C)S(=O)(=O)c2ccccc2)Oc2ccc(NC(=O)Cc3cn(C)c4ccccc34)cc2C1=O	.	.	.	-0.4	.
CC(C)(C)c1ccc(C(=O)c2c[nH]c(C(=O)NCCc3ccccn3)c2)cc1	-0.5	16.3*	-5.7	1.4	0.1
C=CCn1cc(/C=N/Nc2nc3ccccc3[nH]2)c2ccccc21	181.4	-1.1	268.5*	19.4	3.4
COc1ccc(NC(=O)N2C[C@@H](O)COC[C@@H]3O[C@@H](CC(=O)N4CCN(C)CC4)CC[C@H]32)cc1	.	.	.	-6.2	.
O=C(Nc1cccn(Cc2c(Cl)cccc2Cl)c1=O)c1ccc(Cl)cc1Cl	2.8	-2.0	-0.2	31.1	0.3
N=C1C(c2nc3ccccc3[nH]2)=C(O)CN1c1ccc(CC(=O)O)cc1	-53.9*	-0.4	-63.1	11.4	-1.1
